Data: PMC5700166

Key:
Assay in all cases: protein-binding microarray (PBM); PBM: ~300 nM protein, 6 mM HEPES pH 7.8, 80 mM KCl, 0.5 mM EDTA, 0.5 mM EGTA, 6% glycerol, 35 ng/ul poly-dIdC, 1% milk, 1 h, room temperature; Ap Aiptasia and Nv Nematostella (sea anemones) / Co Capsaspora / Aq Amphimedon (sponge) / Dm Drosophila / Hu human; RHD is the Rel homology domain; high values mean tight binding
Conditions in all cases: dsDNA, one strand shown
GST-Ap-NF-kB RHD = target: T1, GST-Ap-NF-kB RHD (Exaiptasia pallida (Aiptasia), UniProt A0A913YAJ5 2-422)
T1 sequence: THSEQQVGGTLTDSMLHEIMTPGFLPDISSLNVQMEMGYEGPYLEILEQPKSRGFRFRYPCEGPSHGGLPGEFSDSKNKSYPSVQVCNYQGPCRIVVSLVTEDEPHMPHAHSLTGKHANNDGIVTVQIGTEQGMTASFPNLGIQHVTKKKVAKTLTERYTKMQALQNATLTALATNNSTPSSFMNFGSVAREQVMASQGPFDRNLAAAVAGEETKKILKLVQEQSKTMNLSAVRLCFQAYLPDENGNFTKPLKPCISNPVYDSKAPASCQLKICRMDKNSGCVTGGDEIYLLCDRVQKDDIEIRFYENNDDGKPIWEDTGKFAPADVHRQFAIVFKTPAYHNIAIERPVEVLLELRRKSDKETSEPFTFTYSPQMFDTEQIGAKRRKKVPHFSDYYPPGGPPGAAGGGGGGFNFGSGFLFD

[1] = target: T2, GST-Nv-NF-kB (Cys allele) (Nematostella vectensis, UniProt E5G601 2-411)
T2 sequence: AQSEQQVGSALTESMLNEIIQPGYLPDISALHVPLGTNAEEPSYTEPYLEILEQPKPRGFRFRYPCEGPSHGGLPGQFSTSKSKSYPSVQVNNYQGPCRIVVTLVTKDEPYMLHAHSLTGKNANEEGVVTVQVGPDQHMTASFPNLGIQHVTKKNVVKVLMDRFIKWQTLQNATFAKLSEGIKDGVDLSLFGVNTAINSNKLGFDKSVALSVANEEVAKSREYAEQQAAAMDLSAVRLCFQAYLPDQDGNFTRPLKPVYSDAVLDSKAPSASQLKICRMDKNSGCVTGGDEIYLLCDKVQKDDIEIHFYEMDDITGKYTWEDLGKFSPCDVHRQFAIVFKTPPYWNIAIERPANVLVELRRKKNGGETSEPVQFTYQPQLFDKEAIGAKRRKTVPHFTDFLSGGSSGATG

GST-Co-NF-kB = target: T3, GST-Co-NF-kB (Capsaspora owczarzaki, UniProt F1ARL5 200-546)
T3 sequence: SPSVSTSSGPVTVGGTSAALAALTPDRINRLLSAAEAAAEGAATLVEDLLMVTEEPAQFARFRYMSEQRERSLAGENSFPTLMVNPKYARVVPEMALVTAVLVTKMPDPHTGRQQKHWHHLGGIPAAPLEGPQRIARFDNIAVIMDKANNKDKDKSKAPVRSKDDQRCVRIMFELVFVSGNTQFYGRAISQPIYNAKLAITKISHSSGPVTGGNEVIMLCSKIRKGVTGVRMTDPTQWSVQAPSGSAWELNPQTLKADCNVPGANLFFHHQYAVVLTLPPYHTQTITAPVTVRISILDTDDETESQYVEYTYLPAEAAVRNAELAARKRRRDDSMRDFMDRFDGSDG

GST-Dm-Relish = target: T4, GST-Dm-Relish (Drosophila melanogaster, UniProt Q94527 99-473)
T4 sequence: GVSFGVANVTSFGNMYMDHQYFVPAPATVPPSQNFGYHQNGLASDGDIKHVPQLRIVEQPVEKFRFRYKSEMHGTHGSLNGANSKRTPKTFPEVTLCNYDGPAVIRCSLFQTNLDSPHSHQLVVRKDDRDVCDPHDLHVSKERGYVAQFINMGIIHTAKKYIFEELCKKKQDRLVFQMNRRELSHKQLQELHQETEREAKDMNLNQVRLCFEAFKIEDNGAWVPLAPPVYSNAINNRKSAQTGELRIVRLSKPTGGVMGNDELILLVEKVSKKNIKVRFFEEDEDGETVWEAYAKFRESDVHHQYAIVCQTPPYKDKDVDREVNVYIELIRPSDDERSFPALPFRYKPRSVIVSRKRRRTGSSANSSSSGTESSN

GST-Aq-NF-kB = target: T5, GST-Aq-NF-kB (Amphimedon queenslandica, UniProt A9Y5G7 2-389)
T5 sequence: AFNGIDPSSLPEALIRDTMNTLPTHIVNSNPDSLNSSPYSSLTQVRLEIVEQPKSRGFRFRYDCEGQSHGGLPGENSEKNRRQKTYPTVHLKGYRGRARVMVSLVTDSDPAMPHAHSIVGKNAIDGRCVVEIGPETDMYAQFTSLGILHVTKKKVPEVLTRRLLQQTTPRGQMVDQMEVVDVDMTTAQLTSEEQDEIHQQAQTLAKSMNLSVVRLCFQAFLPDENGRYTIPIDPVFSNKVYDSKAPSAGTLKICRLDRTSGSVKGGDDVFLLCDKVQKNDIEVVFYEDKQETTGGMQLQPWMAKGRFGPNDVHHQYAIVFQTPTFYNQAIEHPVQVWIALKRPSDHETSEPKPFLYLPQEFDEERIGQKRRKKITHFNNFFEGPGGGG

Row | Sequence | binding signal (GST-Ap-NF-kB RHD) | binding signal [1] | binding signal (GST-Co-NF-kB) | binding signal (GST-Dm-Relish) | binding signal (GST-Aq-NF-kB)
1 | CCGATTAACATCAGGCTTCCCCCTGATGTTAATCGGGTCTTGATTCGCTTGACGCTGCTG | 5.74 z-score | 5.65 z-score | 6.8 z-score | 6.44 z-score | 5.57 z-score
2 | CCGATTAACATCAATTTCCCATATGATGTTAATCGGGTCTTGATTCGCTTGACGCTGCTG | 1.56 z-score | 3.3 z-score | 2.34 z-score | 2.14 z-score | 2.17 z-score
3 | CCGATTAACATCAGGGGGGGCACTGATGTTAATCGGGTCTTGATTCGCTTGACGCTGCTG | 4.77 z-score | 3.1 z-score | 4.2 z-score | 4.97 z-score | 4.76 z-score
4 | CCGATTAACATCAAGGTACCCCCTGATGTTAATCGGGTCTTGATTCGCTTGACGCTGCTG | 5.83 z-score | 2.82 z-score | 4.58 z-score | 2.84 z-score | 3.11 z-score
5 | CCGATTAACATCAAAACAGCCCCTGATGTTAATCGGGTCTTGATTCGCTTGACGCTGCTG | 3.58 z-score | 4.9 z-score | 1.71 z-score | 3.31 z-score | 5.54 z-score
6 | CCGATTAACATCAGGGGGAGAGATGATGTTAATCGGGTCTTGATTCGCTTGACGCTGCTG | 3.84 z-score | 3.66 z-score | 5.69 z-score | 1.45 z-score | 3.54 z-score
7 | CCGATTAACATCAAATGGGAATTTGATGTTAATCGGGTCTTGATTCGCTTGACGCTGCTG | 1.19 z-score | 4.5 z-score | 1.12 z-score | 4.52 z-score | 2.35 z-score
8 | CCGATTAACATCAAACACTCCCCTGATGTTAATCGGGTCTTGATTCGCTTGACGCTGCTG | 4.43 z-score | 3.84 z-score | 3.52 z-score | 1.65 z-score | 4.61 z-score
9 | CCGATTAACATCACGGGACTCCCTGATGTTAATCGGGTCTTGATTCGCTTGACGCTGCTG | 5.53 z-score | 4.06 z-score | 1.53 z-score | 8.72 z-score | 5 z-score
10 | CCGATTAACATCAGGAATTCCCATGATGTTAATCGGGTCTTGATTCGCTTGACGCTGCTG | 6.4 z-score | 5.88 z-score | 4.61 z-score | 7.97 z-score | 7.09 z-score
11 | CCGATTAACATCACTAATTTCCCTGATGTTAATCGGGTCTTGATTCGCTTGACGCTGCTG | 3.79 z-score | 4.55 z-score | 4.57 z-score | 2.5 z-score | 4.09 z-score
12 | CCGATTAACATCAGGGGGATGTATGATGTTAATCGGGTCTTGATTCGCTTGACGCTGCTG | 4.97 z-score | 4.88 z-score | 4.13 z-score | 4.17 z-score | 4.11 z-score
13 | CCGATTAACATCAGGGGATGACCTGATGTTAATCGGGTCTTGATTCGCTTGACGCTGCTG | 3.72 z-score | 4.14 z-score | 1.93 z-score | 6.67 z-score | 6.55 z-score
14 | CCGATTAACATCAGGAAACACCCTGATGTTAATCGGGTCTTGATTCGCTTGACGCTGCTG | 3.05 z-score | 2.79 z-score | 1.1 z-score | 4.19 z-score | 6.01 z-score
15 | CCGATTAACATCACGGGAACCCCTGATGTTAATCGGGTCTTGATTCGCTTGACGCTGCTG | 5.04 z-score | 2.85 z-score | 1.9 z-score | 9.89 z-score | 5.86 z-score
16 | CCGATTAACATCACAATACCCCCTGATGTTAATCGGGTCTTGATTCGCTTGACGCTGCTG | 7.39 z-score | 4.51 z-score | 4.26 z-score | 4.2 z-score | 4.87 z-score
17 | CCGATTAACATCAGGAGATTCCCTGATGTTAATCGGGTCTTGATTCGCTTGACGCTGCTG | 3.76 z-score | 5.47 z-score | 2.78 z-score | 4.79 z-score | 7.56 z-score
18 | CCGATTAACATCAGGGGGTAAAATGATGTTAATCGGGTCTTGATTCGCTTGACGCTGCTG | 4.43 z-score | 4.2 z-score | 8.57 z-score | 3.24 z-score | 4.16 z-score

Row | Sequence | binding signal (GST-Ap-NF-kB RHD) | binding signal [1] | binding signal (GST-Co-NF-kB) | binding signal (GST-Dm-Relish) | binding signal (GST-Aq-NF-kB)
19 | CCGATTAACATCACGGGGGGGACTGATGTTAATCGGGTCTTGATTCGCTTGACGCTGCTG | 5.94 z-score | 4.86 z-score | 7.62 z-score | 4.51 z-score | 5.17 z-score
20 | CCGATTAACATCAATATTTCCCATGATGTTAATCGGGTCTTGATTCGCTTGACGCTGCTG | 2.29 z-score | 3.85 z-score | 5.1 z-score | 1.61 z-score | 3.82 z-score
21 | CCGATTAACATCAATTACCCCCCTGATGTTAATCGGGTCTTGATTCGCTTGACGCTGCTG | 5.96 z-score | 4.69 z-score | 6.96 z-score | 4.49 z-score | 5.14 z-score
22 | CCGATTAACATCAGATTTCCCACTGATGTTAATCGGGTCTTGATTCGCTTGACGCTGCTG | 1.83 z-score | 3.74 z-score | 3.15 z-score | 2.02 z-score | 2.32 z-score
23 | CCGATTAACATCAAAGTACCCCCTGATGTTAATCGGGTCTTGATTCGCTTGACGCTGCTG | 6.74 z-score | 4.38 z-score | 6.64 z-score | 4.39 z-score | 4.52 z-score
24 | CCGATTAACATCAAAATTCCCAATGATGTTAATCGGGTCTTGATTCGCTTGACGCTGCTG | 3.1 z-score | 4.95 z-score | 4.01 z-score | 5.17 z-score | 4.03 z-score
25 | CCGATTAACATCACAAAAATCCCTGATGTTAATCGGGTCTTGATTCGCTTGACGCTGCTG | 5.86 z-score | 6.11 z-score | 2.59 z-score | 8.17 z-score | 6.23 z-score
26 | CCGATTAACATCAGGGGGAGTGATGATGTTAATCGGGTCTTGATTCGCTTGACGCTGCTG | 5.05 z-score | 3.63 z-score | 3.71 z-score | 1.66 z-score | 3.44 z-score
27 | CCGATTAACATCAGAATATCCCATGATGTTAATCGGGTCTTGATTCGCTTGACGCTGCTG | 2.05 z-score | 1.17 z-score | 1.46 z-score | 1.8 z-score | 1.86 z-score
28 | CCGATTAACATCAGGGAGTCCCATGATGTTAATCGGGTCTTGATTCGCTTGACGCTGCTG | 4.64 z-score | 3.33 z-score | 1.13 z-score | 9.06 z-score | 4.21 z-score
29 | CCGATTAACATCAAAAAGTTCCCTGATGTTAATCGGGTCTTGATTCGCTTGACGCTGCTG | 4.61 z-score | 5.3 z-score | 4.37 z-score | 6.54 z-score | 5.9 z-score
30 | CCGATTAACATCAGGGAATTCACTGATGTTAATCGGGTCTTGATTCGCTTGACGCTGCTG | 4.74 z-score | 5.33 z-score | 3.01 z-score | 8.25 z-score | 6.46 z-score
31 | CCGATTAACATCAGAATTACCCATGATGTTAATCGGGTCTTGATTCGCTTGACGCTGCTG | 3.09 z-score | 3.82 z-score | 2.12 z-score | 1.97 z-score | 3.58 z-score
32 | CCGATTAACATCACGGGAATGCCTGATGTTAATCGGGTCTTGATTCGCTTGACGCTGCTG | 1.93 z-score | 2.46 z-score | 1.56 z-score | 3.11 z-score | 3.8 z-score
33 | CCGATTAACATCAGGGAGATTTGTGATGTTAATCGGGTCTTGATTCGCTTGACGCTGCTG | 3.21 z-score | 4.56 z-score | 2.54 z-score | 1.8 z-score | 4.63 z-score
34 | CCGATTAACATCAGGGAATTAACTGATGTTAATCGGGTCTTGATTCGCTTGACGCTGCTG | 2.83 z-score | 4.33 z-score | 2.63 z-score | 4.07 z-score | 5.19 z-score
35 | CCGATTAACATCAATATTTACCCTGATGTTAATCGGGTCTTGATTCGCTTGACGCTGCTG | 1.68 z-score | 3.08 z-score | 3.33 z-score | 1.66 z-score | 2.34 z-score
